TDP1 cell noCPT: qHTS for Inhibitors of human tyrosyl-DNA phosphodiesterase 1 (TDP1): qHTS in cells in absence of CPT. DT40 Tdp1-/- hTDP1 cells, no CPT, ATP luminescence, 48 h. Potency, µM (top dose mostly 46.2 µM), for inactives: at the highest dose activity change, negative = growth inhibition, usual class: inhibitors. hit rate 15% among 420,000; also: potency is read from the fitted curve at half-maximal effect; nearly all actives have a fitted effect of over 55% in size
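Stably hTDP1-transfected Tdp1-null chicken DT40 cells were treated with library compounds minus camptothecin and grown for at least 48 hr at 37 °C, after which cellular ATP was quantified by luminescence.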
IL-1B inflam inh: qHTS for Inhibitors of Inflammasome Signaling: IL-1-beta AlphaLISA Primary Screen; hit rate 4.7% among 360,000; THP-1 LPS/ATP IL-1B secretion, AlphaLISA, 16 h; active compounds read low; activity change, % at 57.5 µM; in the data active = activity change below about -50%; inconclusive = mostly about -30% to -49%
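Secreted IL-1B measured by AlphaLISA bead assay after 16 h compound exposure of THP-1 cells; compounds (final up to 57.5 uM) added 1 h before LPS (250 ng/mL) and ATP (1.25 mM) stimulation; lower signal means less secretion.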
HT1080 IDH1KD tx: qHTS for induction of synthetic lethality in tumor cells producing 2HG: qHTS for the HT-1080-IDH1KD cell line; HT-1080 IDH1 knockdown viability, ATP luminescence, 48 h; Potency, µM (top dose mostly 46.1 µM), for inactives: top-dose activity, negative = toxicity, usual class: cytotoxic; hit rate 2% among 360,000; AID 686971, 2013;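 also: potency is read from the fitted curve at half-maximal effect; 0% = DMSO wells and -100% = cell-free medium wells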
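Luminescent ATP read-out (CellTiter-Glo, 10 min at room temperature) after 48 h compound exposure at 37 °C gave viability of IDH1-knockdown HT-1080 cells. Activity was normalised to DMSO and cell-free wells, then fitted as concentration-response curves.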
HT1080-NT tox: qHTS for induction of synthetic lethality in tumor cells producing 2HG: qHTS for the HT-1080-NT fibrosarcoma cell line; HT-1080-NT fibrosarcoma viability, CellTiter-Glo ATP luminescence, 48 h; Potency, µM (doses to about 46.1 µM), inactives show at the top dose activity, negative = less viability, hits mostly cytotoxic; hit rate 1.6% among 360,000; AID 686970, 2013;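 also: NT is the 2HG producing partner of a matched IDH1 knockdown line; potency is read from the fitted curve at half-maximal effect; 0% = DMSO-treated cells and -100% = media-only wells without cells; nearly all actives have a fitted effect of over 55% in size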
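Viability of the 2HG-overproducing fibrosarcoma line after 48 hours of compound exposure at 37 degrees C was determined by luminescence with CellTiter-Glo, and concentration-effect curves were then fitted and categorized.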
TDP1 cell CPT: qHTS for Inhibitors of human tyrosyl-DNA phosphodiesterase 1 (TDP1): qHTS in cells in presence of CPT; AID 686979, 2013; Potency, µM (top dose mostly 46.2 µM), without a hit: top-dose activity change, negative = growth inhibition, hits mostly inhibitors; chicken DT40 Tdp1-/-;hTDP1 cells + 20 nM CPT, ATP luminescence, 48 h; hit rate 12% among 420,000; also: potency is read from the fitted curve at half-maximal effect; nearly all actives have a fitted effect of over 55% in size
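Cell growth measured by CellTiter-Glo luminescence after a minimum 48 h, 37 C compound exposure with 20 nM CPT in Tdp1-knockout DT40 cells stably expressing hTDP1, seeded 400/well; qHTS titration format.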
* marks the source's active call; other numbers are inactive results; u = inconclusive; x = no result shown. A selection: hits, their analogues and other compounds. The true share with any hit is near 19%. Unless noted, calls follow the shape of the dose curve; as a rule, active = well fitted curve in the direction sought with a large enough effect; inconclusive = small, poorly fitted or top-dose-only effect, or another doubt; inactive = no such curve, though single readings can be large; an effect the other way counts as inactive or inconclusive. Unless noted, % is scaled to controls: 0 for no effect and ±100 for the full control effect.

SMILES	TDP1 cell noCPT	IL-1B inflam inh	HT1080 IDH1KD tx	HT1080-NT tox	TDP1 cell CPT
Clc1ccc(COn2c(-c3ccccc3)nc3ccccc32)cc1	23µM*	u	0%	-5%	u
CCN(CC)C(=O)[C@H]1CC(CC(=O)NCCC2=CCCCC2)C(=O)N2CCc3c([nH]c4ccc(OC)cc34)[C@]12C (some centres not stated)	u	u	4%	7%	u
CCN1CCN(CCCNC(=O)CCc2nc(-c3ccc(OC)cc3)no2)CC1	3%	27	7%	3%	-13%
COCCCNC(=S)Nc1cc2oc3ccccc3c2cc1OC	6.5µM*	-3	12µM*	2.3µM*	8.2µM*
Cc1ccc(NS(=O)(=O)c2cccc(C(=O)NCC(c3cccs3)N(C)C)c2)cc1 (configuration not stated)	u	-16	u	u	16µM*
Clc1cccc(-c2cccc3nccn23)c1	21µM*	16	-18%	12%	23µM*
O=C(NCc1ccccc1)c1ccc(NC(=O)C2CCCO2)cc1 (configuration not stated)	10%	-17	13%	15%	-18%
CCN(CC)CCN(Cc1cc2cc3c(cc2[nH]c1=O)OCO3)C(=S)NCCOC	3%	-28	1%	-2%	-9%
c1ccc(Nc2nc(N3CCCC3)nc(N3CCCC3)n2)cc1	-26%	-5	-26%	u	u
CN(C)C(=O)/C(=C\c1ccc(-c2cccc([N+](=O)[O-])c2)o1)NC(=O)c1ccccc1	16µM*	-16	-9%	0%	15µM*
CNC(=O)C[C@H]1C(=O)N(CCc2ccccc2)C[C@@H]1CSC	3%	13	3%	8%	7%
COCCNC(=O)C1CCCN(S(=O)(=O)c2ccc3c(c2)CC(C)N3C(=O)C2CC2)C1 (configuration not stated)	u	-1	4%	3%	-26%
Cc1nn(Cc2ccc(Cl)cc2)c(C)c1NC(=O)c1cc(-c2ccc3c(c2)OCO3)on1	15µM*	-24	x	x	23µM*
CCOC(=O)CC(NS(=O)(=O)c1ccc2[nH]c(=O)sc2c1)c1ccc(C)cc1 (configuration not stated)	-7%	63	-2%	-8%	-10%
CCn1nc(C)c(CN2CCC(C(=O)Nc3cccc(-c4cccc(F)c4)c3)CC2)c1C	u	18	u	u	u
Cc1[nH]c2ccccc2c1/C=C(\C#N)C(=O)NC1CC1	-4%	-26	-1%	-2%	-18%
N#Cc1nc(COc2ccc(-c3ccccc3)cc2)oc1NCCCN1CCOCC1	23µM*	u	u	u	23µM*
Nc1ccc(-c2cc3ccccc3oc2=O)cc1	0%	-18	24%	6%	-8%
N#CCC(=O)N/N=C\c1cc(Br)ccc1OC/C=C/c1ccccc1	26µM*	-21	u	-19%	15µM*
S=C(NCCc1ccccc1)NC1CCCCCC1	u	6	-24%	-8%	18µM*
COC(=O)C1=C(C)N(Cc2ccccc2)C(=O)N[C@H]1c1cccc(C(F)(F)F)c1	u	-20	-14%	-15%	u
CCSC1=NC2(CCCCC2)Nc2sc3c(c21)CCCC3	u	-22	-1%	-16%	23µM*
S=C(NCc1ccccc1)N1CCCCC1	-13%	-19	0%	13%	-3%
CCN(c1ccccc1)S(=O)(=O)c1nnc(NC(=O)C2CCCCC2)s1	-1%	x	x	x	3%
Cc1c(Cl)cccc1N=C(N)N=C(N)N	23µM*	-5	13%	3%	u
SMILES	TDP1 cell noCPT	IL-1B inflam inh	HT1080 IDH1KD tx	HT1080-NT tox	TDP1 cell CPT
CC(=O)N1N=C(c2ccccc2)CC1c1cn(C)c2ccccc12 (configuration not stated)	21µM*	u	-8%	0%	u
CCC(=O)Nc1cccc(-c2cn3c(C)csc3n2)c1	-29%	x	x	x	-9%
CCN(CCCNC(=O)c1cc2cc3cc(OC)ccc3nc2s1)c1cccc(C)c1	u	x	x	x	-26%
CC(C)CCNC(=O)c1onc(CSc2ccccc2)c1C(=O)NCCC(C)C	u	-2	-9%	-2%	23µM*
Cc1ccc(NC(=O)c2cc3cc(OC(F)(F)F)ccc3[nH]2)cc1	-26%	u	14%	10%	-2%
CNC(=O)CN(c1ccc(C23CC4CC(CC(C4)C2)C3)cc1)S(C)(=O)=O	26µM*	-6	-9%	-10%	u
Cc1ccc(C)c(NC(=O)C(=O)NCC(c2cccnc2)N2CCN(c3ccc(F)cc3)CC2)c1 (configuration not stated)	4.6µM*	x	x	x	4.6µM*
CC(=O)Nc1sc2c(c1CN1CCCC1)CCCC2	-1%	2	12%	10%	4%
O=C(CCCSc1nc2ccccc2c(=O)[nH]1)c1ccc(F)cc1	u	0	-15%	-6%	12µM*
Fc1cccc(-c2cc3nc4c(c(N5CCOCC5)n3n2)CCCC4)c1	u	-3	10%	2%	18µM*
COc1ccc(N(C(=O)c2snc(C(N)=O)c2N)C(C(=O)NC2CCCC2)c2ccc3ncccc3c2)cc1 (configuration not stated)	-22%	-20	-12%	-19%	u
CC1(C(=O)NS(=O)(=O)c2ccccc2Cl)CCN1C(=O)Cc1cccs1 (configuration not stated)	18%	-3	u	13%	-3%
Cc1ccnc2c1ccc1c(C)ccnc12	2.6µM*	u	15µM*	13µM*	0.92µM*
COc1ccc(-c2nc(C(=O)NCC3CCCO3)cc3c2[nH]c2ccccc23)cc1 (configuration not stated)	2.1µM*	u	-28%	-20%	2.1µM*
COc1cccc(NC(=O)C(=O)c2cn(CC(=O)N3CCCC3)c3ccccc23)c1	u	u	-12%	-9%	u
Cc1ccccc1OCC(=O)NCc1ccccc1	5%	1	13%	4%	-1%
O=[N+]([O-])c1ccc(N2CCN(C(=S)NCc3ccc(Cl)cc3)CC2)cc1	3.7µM*	x	u	u	5.8µM*
CCN(CC)C(=O)c1scc2c1OCCO2	-20%	-56*	-3%	-2%	-3%
Cc1ccccc1C(=O)NC(CC(C)C)C(=O)OCC(=O)c1c(N)n(C)c(=O)n(C)c1=O (configuration not stated)	u	59	0%	0%	0%
CCCCOc1ccccc1C1CC(=O)Nc2cc(C)c(C)cc21 (configuration not stated)	18µM*	x	x	x	15µM*
COc1ccc(/C(C)=N/OC/C(O)=C(\C#N)c2nc3ccccc3[nH]2)c(OC)c1	10%	-1	-26%	1%	-19%
